Experiment [1] relates to Plasmodium falciparum Sir2 (PF13_0152, Sir2A). Briefly: Plasmodium falciparum Sir2A binding compounds – biochemical, small-molecule microarray, 635 nm fluorescence, primary screen (AID 1098).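 Also: score merges spot fluorescence intensity with its signal-to-noise ratio.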 The conditions noted are these: fluorescence 635 nm, higher = more signal.
Experiment [2] in a line: probe aDKK1 binding to arrayed compounds – biochemical, biotinylated probe, 635/667 nm fluorescence, primary screen (AID 1099).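 Also: score merges 667nm spot fluorescence with signal to noise across triplicate slides.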 The conditions noted are these: small-molecule microarray, higher = more signal.
A short description of experiment [3]: probe aCHRDL2 binding to arrayed compounds – biochemical, biotinylated probe, 635/667 nm fluorescence, primary screen (AID 1100). The settings on record: small-molecule microarray, higher = more signal.
The nature of experiment [4]: change in splice reporter luminescence, either direction, cell-based, HEK293, spliceosome inhibition project, primary screen (AID 1101).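 Also: HEK293 cells carrying a splicing-competent luciferase reporter gene; test concentration not given here.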 The conditions noted are these: HEK293 splicing luciferase reporter, 24 h, higher = more signal, called active from +8 up or from −8 down. Background: A reporter such as luciferase makes a cellular process visible.
For experiment [5], the target named is Fibroblast growth factor 10 (Homo sapiens) (UniProt O15520). Briefly: compounds binding fibroblast growth factor 10 – biochemical, small-molecule microarray, 635 nm fluorescence, primary screen (AID 1102). The conditions noted are these: FGF10 binding, fluorescence 635 nm, higher = more signal.
The subject of experiment [6] is glycogen synthase kinase-3 (GSK3A per assay name; protocol says GSK3B). Briefly: compounds binding glycogen synthase kinase-3 – biochemical, small-molecule microarray, 635 nm fluorescence, GSK3A, primary screen (AID 1103). Also: the record names both GSK3A and GSK3B. The settings on record: fluorescence 635 nm, higher = more signal.
The target in experiment [7] is Epidermal growth factor receptor (Homo sapiens) (UniProt P00533). Briefly: compounds binding epidermal growth factor receptor – biochemical, small-molecule microarray, 635 nm fluorescence, primary screen (AID 1104).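 Also: score merges 667 nm emission intensity with spot signal to noise over triplicate slides.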 The settings on record: EGFR binding, higher = more signal.
Experiment [8] deals with Follistatin-related protein 3 (Homo sapiens) (UniProt O95633). Briefly: compounds binding follistatin-related protein 3 – biochemical, small-molecule microarray, 635 nm fluorescence, primary screen (AID 1105).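 Also: score merges emission near 667 nm and signal to noise per printed spot across three slides.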 The conditions noted are these: FSTL3 binding, higher = more signal.
Experiment [9] addresses Dickkopf-related protein 1 (Homo sapiens) (UniProt O94907). Kind of experiment: small molecules binding DKK1 protein – biochemical, small-molecule microarray, 635 nm fluorescence scan, primary screen (AID 1106).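 Also: score merges emission near 667 nm with signal to noise over three replicate slides.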 The conditions noted are these: higher = more signal.
Experiment [10] deals with Inhibin beta A chain (activin A). Kind of experiment: small molecules binding activin A – biochemical, small-molecule microarray, 635 nm fluorescence scan, primary screen (AID 1107).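 Also: mouse activin A protein probed at 4.33 µg/mL on printed slides; score merges bound-protein fluorescence near 667 nm with spot signal-to-noise.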 The conditions noted are these: INHBA, higher = more signal.
In experiment [11] the test system is Human papillomavirus type 1a protein E7 (residues 44-93). Kind of experiment: small molecules binding HPV E7 44-93 – biochemical, small-molecule microarray, residues 44-93, 635 nm fluorescence, primary screen (AID 1108).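 Also: E7 fragment applied at 1 µg/mL in TBST for 1 h at 4 C; score combines spot fluorescence with its signal to noise ratio.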 The conditions noted are these: fluorescence 635 nm, higher = more signal.
A short description of experiment [12]: hepatitis C replication reporter changes, two-sided – Huh7 cells, luciferase reporter, HCV replication inhibitor project, primary screen (AID 1109).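 Also: huh7 hepatoma cells harbouring a luciferase neomycin HCV replicon reporter; luciferase luminescence as measure of HCV replicon replication; test concentration not given here.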 The conditions noted are these: Huh7 HCV replicon luciferase reporter, 48 h; higher = more signal.
The target of experiment [13] is Left-right determination factor 2 (Homo sapiens) (UniProt O00292). Briefly: small molecules binding LEFTY2 protein – biochemical, small-molecule microarray, 635 nm fluorescence scan, primary screen (AID 1110). The conditions noted are these: higher = more signal.
The target in experiment [14] is Calmodulin-1 (Homo sapiens) (UniProt P0DP23). Kind of experiment: small molecules binding calmodulin-1 with EGTA – biochemical, small-molecule microarray, Cy5-labelled CALM1, profiling panel (AID 1111).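 Also: labelled calmodulin applied in Tris saline Tween buffer holding calcium plus EGTA and DTT.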 The settings on record: Cy5-CALM1 binding fluorescence, higher = more signal.
Experiment [15] has the same target. Kind of experiment: small molecules binding Ca-loaded calmodulin-1 – biochemical, small-molecule microarray, Cy5-labelled CALM1, plus calcium, artefact control for SMM control-protein annotation, profiling panel (AID 1112).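 Also: score merges spot fluorescence with signal to noise from triplicate slides.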 The conditions noted are these: Cy5-CALM1 binding fluorescence, higher = more signal.
Experiment [16] can be described thus: probe aWnt5a binding to arrayed compounds – biochemical, biotinylated probe, 635/667 nm fluorescence, primary screen (AID 1113).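 Also: score merges 667 nm fluorescence intensity with signal-to-noise per printed feature.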 The settings on record: small-molecule microarray, higher = more signal.
The nature of experiment [17]: probe aShh binding to arrayed compounds – biochemical, biotinylated probe, 635/667 nm fluorescence, primary screen (AID 1114).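 Also: probe is biotin-labelled aShh protein from a stem cell growth factor screen; measures binding of labelled protein to compounds printed on the slide; score merges feature fluorescence at 667 nm with signal-to-noise.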 The conditions noted are these: small-molecule microarray, higher = more signal.
Experiment [18] can be described thus: probe aNog binding to arrayed compounds – biochemical, biotinylated probe, 635/667 nm fluorescence, primary screen (AID 1115).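 Also: probe is biotinylated aNog protein used at 0.15 µg/mL for 1 h at 4 C; z-score combines 667 nm fluorescence of each spot with its signal to noise.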 The settings on record: small-molecule microarray, higher = more signal.
The target of experiment [19] is Torsin-1A-interacting protein 1 (Homo sapiens) (UniProt Q5JTV8). Kind of experiment: compound microarray binding of lysate hLAP1 – cell lysate, small-molecule microarray, COS7 lysate, 635/667 nm fluorescence, primary screen (AID 1116). The conditions noted are these: 635 nm fluorescence, higher = more signal.
Experiment [20] has as its target Alpha-bungarotoxin (Bungarus multicinctus) (UniProt P60615). Kind of experiment: compounds binding labelled alpha-BTX control protein – biochemical, small-molecule microarray, Alexa647 label, 635/667 nm fluorescence, artefact control for SMM control protein annotation, profiling panel (AID 1117). The settings on record: alpha-BTX-A647 binding fluorescence, higher = more signal.

Activity calls are given as the source filed them.

Chain of Epidermal growth factor receptor (Homo sapiens) (P00533 whole entry, looked up): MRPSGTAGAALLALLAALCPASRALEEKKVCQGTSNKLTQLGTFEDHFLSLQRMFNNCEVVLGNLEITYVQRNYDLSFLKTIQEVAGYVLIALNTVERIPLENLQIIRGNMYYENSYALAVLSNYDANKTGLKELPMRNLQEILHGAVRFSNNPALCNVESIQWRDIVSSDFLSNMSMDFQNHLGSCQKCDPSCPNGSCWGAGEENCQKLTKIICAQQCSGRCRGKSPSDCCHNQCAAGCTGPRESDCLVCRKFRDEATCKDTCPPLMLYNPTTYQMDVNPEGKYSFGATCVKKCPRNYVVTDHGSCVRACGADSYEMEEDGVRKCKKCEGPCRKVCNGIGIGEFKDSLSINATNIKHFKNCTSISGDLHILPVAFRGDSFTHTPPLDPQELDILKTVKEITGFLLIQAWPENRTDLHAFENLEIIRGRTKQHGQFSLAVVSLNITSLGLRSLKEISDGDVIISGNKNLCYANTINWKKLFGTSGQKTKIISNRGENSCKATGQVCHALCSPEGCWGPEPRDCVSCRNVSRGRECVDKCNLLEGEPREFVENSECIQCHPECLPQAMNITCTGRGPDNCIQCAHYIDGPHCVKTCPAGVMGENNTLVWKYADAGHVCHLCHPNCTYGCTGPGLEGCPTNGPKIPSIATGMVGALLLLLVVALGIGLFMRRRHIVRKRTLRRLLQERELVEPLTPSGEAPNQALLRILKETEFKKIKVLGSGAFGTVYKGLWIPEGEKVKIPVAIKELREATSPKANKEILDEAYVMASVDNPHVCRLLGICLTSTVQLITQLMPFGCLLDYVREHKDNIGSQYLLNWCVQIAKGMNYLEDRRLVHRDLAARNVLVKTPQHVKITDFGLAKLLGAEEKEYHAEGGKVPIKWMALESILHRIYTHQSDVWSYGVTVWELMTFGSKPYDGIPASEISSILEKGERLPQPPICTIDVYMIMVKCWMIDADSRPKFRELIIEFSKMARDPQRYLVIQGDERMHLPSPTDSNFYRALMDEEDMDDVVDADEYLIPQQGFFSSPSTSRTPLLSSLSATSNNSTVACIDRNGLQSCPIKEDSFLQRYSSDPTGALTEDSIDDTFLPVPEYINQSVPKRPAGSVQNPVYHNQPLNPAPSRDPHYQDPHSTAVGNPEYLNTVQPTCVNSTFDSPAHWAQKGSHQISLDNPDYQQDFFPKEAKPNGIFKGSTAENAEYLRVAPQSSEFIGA
Chain of Dickkopf-related protein 1 (Homo sapiens) (O94907 whole entry, looked up): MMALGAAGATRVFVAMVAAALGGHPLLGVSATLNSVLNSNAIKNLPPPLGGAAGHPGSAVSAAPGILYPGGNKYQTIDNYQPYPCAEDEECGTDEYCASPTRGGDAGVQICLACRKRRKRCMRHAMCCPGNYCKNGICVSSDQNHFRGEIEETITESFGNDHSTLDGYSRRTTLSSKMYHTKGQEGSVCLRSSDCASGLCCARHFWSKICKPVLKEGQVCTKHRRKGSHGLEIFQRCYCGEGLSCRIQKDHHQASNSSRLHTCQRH
Chain of Alpha-bungarotoxin (Bungarus multicinctus) (P60615 whole entry, looked up): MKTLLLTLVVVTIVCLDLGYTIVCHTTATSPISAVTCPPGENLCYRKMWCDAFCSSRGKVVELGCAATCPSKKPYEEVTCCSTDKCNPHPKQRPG
Chain of Fibroblast growth factor 10 (Homo sapiens) (O15520 whole entry, looked up): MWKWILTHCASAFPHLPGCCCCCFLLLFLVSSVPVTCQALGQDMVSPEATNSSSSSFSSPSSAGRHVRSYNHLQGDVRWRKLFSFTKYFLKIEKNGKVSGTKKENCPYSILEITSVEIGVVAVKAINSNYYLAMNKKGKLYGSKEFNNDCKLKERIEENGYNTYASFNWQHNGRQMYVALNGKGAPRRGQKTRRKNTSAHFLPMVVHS
Chain of Follistatin-related protein 3 (Homo sapiens) (O95633 whole entry, looked up): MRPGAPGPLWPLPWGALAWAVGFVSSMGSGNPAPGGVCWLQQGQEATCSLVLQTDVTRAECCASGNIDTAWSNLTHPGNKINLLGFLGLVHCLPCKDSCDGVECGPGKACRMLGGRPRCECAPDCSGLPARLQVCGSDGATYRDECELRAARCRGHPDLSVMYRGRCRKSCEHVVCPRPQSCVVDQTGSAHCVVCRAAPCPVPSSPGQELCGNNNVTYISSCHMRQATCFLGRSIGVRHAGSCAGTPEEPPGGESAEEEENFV
Chain of Left-right determination factor 2 (Homo sapiens) (O00292 whole entry, looked up): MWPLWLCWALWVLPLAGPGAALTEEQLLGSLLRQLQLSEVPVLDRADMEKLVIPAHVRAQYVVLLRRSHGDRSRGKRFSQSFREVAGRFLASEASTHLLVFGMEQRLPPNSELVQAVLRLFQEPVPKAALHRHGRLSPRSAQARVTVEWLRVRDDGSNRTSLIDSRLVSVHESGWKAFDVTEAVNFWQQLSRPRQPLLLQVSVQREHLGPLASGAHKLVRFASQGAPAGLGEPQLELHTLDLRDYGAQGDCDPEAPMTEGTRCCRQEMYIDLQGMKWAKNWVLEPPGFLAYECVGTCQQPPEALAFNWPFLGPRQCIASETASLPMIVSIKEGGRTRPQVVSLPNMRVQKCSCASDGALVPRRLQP
Chain of Torsin-1A-interacting protein 1 (Homo sapiens) (Q5JTV8 whole entry, looked up): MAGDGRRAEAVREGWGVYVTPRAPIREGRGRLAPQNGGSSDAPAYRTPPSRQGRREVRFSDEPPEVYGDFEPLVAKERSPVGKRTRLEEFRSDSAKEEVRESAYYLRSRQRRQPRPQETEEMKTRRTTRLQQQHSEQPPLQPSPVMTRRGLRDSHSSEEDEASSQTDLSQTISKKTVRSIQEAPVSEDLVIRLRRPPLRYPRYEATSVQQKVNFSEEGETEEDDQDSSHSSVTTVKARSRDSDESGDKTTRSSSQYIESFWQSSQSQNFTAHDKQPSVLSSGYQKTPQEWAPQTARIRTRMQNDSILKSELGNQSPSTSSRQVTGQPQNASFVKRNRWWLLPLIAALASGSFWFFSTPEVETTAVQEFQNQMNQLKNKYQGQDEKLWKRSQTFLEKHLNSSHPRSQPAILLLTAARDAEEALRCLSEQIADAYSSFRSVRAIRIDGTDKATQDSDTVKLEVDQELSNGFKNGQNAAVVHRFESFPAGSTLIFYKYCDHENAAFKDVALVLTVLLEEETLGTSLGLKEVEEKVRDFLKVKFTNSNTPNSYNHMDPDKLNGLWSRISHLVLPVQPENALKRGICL

For the compound `COc1ccc([Si](C)(C)[C@@H]2[C@@H](CC(=O)N3CCC[C@H]3CO)O[C@]3(C(=O)N(Cc4ccc(N5C(=O)c6cccc7cccc5c67)cc4)c4ccccc43)[C@H]2C)cc1`, the composite z-score is 1.56 in [1]; -0.184 in experiment [2]; -0.2 in experiment [3]; 1.38 in experiment [5]; 1.29 in experiment [6]; 0.564 in [7]. Also, the composite z-score in experiment [8] came to 1.06; in [9], 0.587; in experiment [10], 0.231; in [11], 1.45; in experiment [13], 0.515; in [14] it was 0.692. Also, the composite z-score in experiment [15] is -0.292; in [16] it was -0.0437; in experiment [17] it was 0.14; in [18], -0.37; in experiment [19], 1.44; in experiment [20], 1.82. The z-score in experiment [4] was -1.11 (inactive); in [12] it was -2.25.

`O=C1NC(=O)C2C1C=CC(C(O)c1ccc3c(c1)OCO3)N2Nc1ccccn1` (stereo not given): the composite z-score in [1] was determined as 0.165; in [2], 0.301; in experiment [3], 0.555; in [5] it was 0.212; in [6] it was 0.0668; in [7] it was 0.722. Moreover, the composite z-score in [8] is 1.39; in experiment [9], 0.388; in [10], 1.64; in experiment [11] it was -0.945; in [13], 0.324; in experiment [14], 0.151. The composite z-score in experiment [15] is -0.197; in experiment [16], -0.0524; in [17], -0.0769; in experiment [18], 0.677; in experiment [19] it was 0.493; in [20], 0.498. Further, the values for the z-score in [4] and in experiment [12] were -0.653 (inactive) and 0.0264, respectively.

Take `COC(=O)C1(Cc2ccccc2)C=C2C(=C(C(C)C)C(=O)C2C)CN1` (stereo not given): the composite z-score in experiment [1] was -1.21; in experiment [2], 1.34; in experiment [3], 1.36; in experiment [5], -0.713; in experiment [6] it was -1.51; in [7], -0.449. Moreover, the composite z-score was -0.482 in experiment [8]; -1.41 in experiment [9]; 1.35 in experiment [10]; -0.549 in experiment [11]; -1.41 in [13]; 1.09 in experiment [14]. The composite z-score in experiment [15] is 1.54; in experiment [16], 0.152; in [17] it was 0.109; in experiment [18], 0.593; in experiment [19], 1.73; in experiment [20] it was -0.473. Also, the values for the z-score in experiment [4] and in experiment [12] were 1.62 (inactive) and -0.735, respectively.

With `C[C@@H](OCc1ccccc1)C1NC(=O)[C@@]23C(=O)N[C@@H](Cc4ccccc4)C2[C@H](C)[C@@]2(C)O[C@H]2C3/C=C/C/C=C\CNC(=O)CNC1=O` (stereo not given in full), the composite z-score in experiment [1] is 1.4; in experiment [2] it was -0.354; in experiment [3] it was -0.217; in experiment [5], -0.389; in experiment [6], -0.764; in experiment [7], -0.497. For the same compound, the composite z-score is -0.467 in experiment [8]; -0.166 in experiment [9]; 1.57 in [10]; -0.816 in [11]; 0.367 in experiment [13]; -1.15 in [14]. In addition, the composite z-score in experiment [15] was -1.02; in experiment [16], -0.199; in experiment [17], -0.179; in [18], -0.323; in [19] it was -0.143; in experiment [20], -1.56. Moreover, the z-score in experiment [4] was 0.848 (inactive); in [12], -0.712.

As for `CC1CC/C=C\[C@H]2OC34C=CCN(CCN5CCOCC5)C(=O)[C@H]3N(CCO)C(=O)[C@@H]4C2C(=O)O1` (stereo not given in full), the composite z-score in experiment [1] was -0.778; in experiment [2] it was -0.31; in experiment [3], 0.293; in experiment [5], -0.992; in [6], -0.831; in [7], -0.707. In addition, the composite z-score was -0.781 in experiment [8]; -0.137 in experiment [9]; 0.761 in experiment [10]; -1.99 in [11]; -1.2 in experiment [13]; -0.714 in [14]. The composite z-score in experiment [15] was -0.307; in experiment [16], -0.166; in experiment [17], -0.154; in experiment [18], -0.145; in experiment [19] it was 0.0159; in [20] it was -1.02. Also, the z-score in experiment [4] is -0.81 (inactive); in experiment [12] it was -0.504.

For `O=C(CCCCCCC(=O)Nc1ccccc1)N/N=C/c1ccccc1`, the composite z-score in [1] is 0.45; in experiment [2], -0.176; in experiment [3] it was -0.311; in experiment [5], -0.136; in experiment [6], -0.401; in experiment [7], 0.0504. Moreover, the composite z-score in experiment [8] is -0.41; in experiment [9] it was 0.328; in experiment [10] it was 0.18; in [11] it was -0.162; in experiment [13] it was 0.229; in experiment [14], -0.507. Moreover, the composite z-score was -0.491 in experiment [15]; -0.18 in experiment [16]; 0.0224 in experiment [17]; -0.216 in experiment [18]; 0.255 in experiment [19]; -0.454 in experiment [20]. Besides, the z-score in experiment [4] was -0.519 (inactive); in experiment [12] it was -0.529.

Regarding `CC(CO)N1C(=O)[C@@H]2C3C(=O)OCCC/C=C\[C@H]3OC23C=CCN(Cn2nnc4ccccc42)C(=O)[C@@H]13` (stereo not given in full), the composite z-score in experiment [1] was 1.82; in experiment [2], -0.0595; in experiment [3] it was -0.102; in experiment [5], -0.134; in experiment [6], -0.527; in [7], -0.718. For the same compound, the composite z-score was -0.474 in experiment [8]; -0.361 in [9]; 0.339 in experiment [10]; -1.01 in experiment [11]; -0.214 in experiment [13]; -0.45 in experiment [14]. Moreover, the composite z-score in experiment [15] is -0.205; in [16], -0.152; in experiment [17], -0.0553; in experiment [18], -0.196; in experiment [19], -0.718; in [20], -0.559. The z-score in [4] is -0.411 (inactive); in [12], -0.456.

The record behind these values is PubChem BioAssay.
